Laboratory results: PubChem BioAssay AID1159580 (chemical genetic matrix, 2015)
Several values for one entry are separate records, joined by “and”; a condition that tells them apart may be missing. Equal values may be shown once. Screen size: about 5,500 compounds; about 2,000 (36%) were called active. Not shown: some 18% with an inconclusive outcome. Cut-off read from the data, not from the text of the source: active = normalized growth mostly below about 0.91 (no sharp cut-off); inconclusive = no clear call, values can overlap the other calls; inactive = mostly above about 0.92. This is one part of the list.

Experiment: chemical genetic growth profiling, strain panel (AID 1159580);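 note: tested at 20 µM; growth read once vehicle control cultures reached saturation at 30 °C; 1 = growth at the plate median or of vehicle wells; lower values mean less growth of the strain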
Settings: growth OD

Measured: normalized growth

Cc1ccc(S(=O)(=O)NC(=O)NN2CCCCCC2)cc1
inactive: S. cerevisiae deletion strains, locus YJR075W, strain HOC1, active compounds read low 1.03 | S. cerevisiae deletion strains, locus YKL009W, strain mrt4, active compounds read low 1.03 | S. cerevisiae deletion strains, locus YKL068W, active compounds read low 0.988 | S. cerevisiae deletion strains, locus YKL085W, strain MDH1 (second series), active compounds read low 0.977 | S. cerevisiae deletion strains, locus YKL085W, strain MDH1, active compounds read low 0.977 | S. cerevisiae deletion strains, locus YKL160W, strain elf1, active compounds read low 0.957 | S. cerevisiae deletion strains, locus YKL190W, strain CNB1, active compounds read low 1 | S. cerevisiae deletion strains, locus YKR001C, strain vps1, active compounds read low 0.981 | S. cerevisiae deletion strains, locus YKR026C, strain gcn3, active compounds read low 0.992 | S. cerevisiae deletion strains, locus YKR091W, strain srl3, active compounds read low 0.983 | S. cerevisiae deletion strains, locus YLL001W, strain dnm1, active compounds read low 0.982 | S. cerevisiae deletion strains, locus YLL026W, active compounds read low 0.995 | S. cerevisiae deletion strains, locus YLL041C, strain sdh2, active compounds read low 0.99 | S. cerevisiae deletion strains, locus YLR027C, strain aat2, active compounds read low 0.99 | S. cerevisiae deletion strains, locus YLR039C, strain RIC1, active compounds read low 0.954 | S. cerevisiae deletion strains, locus YLR058C, strain SHM2, active compounds read low 0.992 | S. cerevisiae deletion strains, locus YLR102C, strain apc9, active compounds read low 0.985 | S. cerevisiae deletion strains, locus YLR113W, strain HOG1, active compounds read low 1.03 | S. cerevisiae deletion strains, locus YLR221C, strain rsa3, active compounds read low 1.02 | S. cerevisiae deletion strains, locus YLR258W, strain gsy2, active compounds read low 0.98 | S. cerevisiae deletion strains, locus YLR262C, strain YPT6 (second series), active compounds read low 0.961 | S. cerevisiae deletion strains, locus YLR262C, strain YPT6, active compounds read low 0.962 | S. cerevisiae deletion strains, locus YLR268W, strain sec22, active compounds read low 0.983 | S. cerevisiae deletion strains, locus YLR320W, strain mms22, active compounds read low 0.996 | S. cerevisiae deletion strains, locus YLR330W, strain CHS5, active compounds read low 0.994 | S. cerevisiae deletion strains, locus YLR342W, strain FKS1 (second series), active compounds read low 0.941 | S. cerevisiae deletion strains, locus YLR342W, strain FKS1, active compounds read low 0.987 | S. cerevisiae deletion strains, locus YLR357W, strain rsc2, active compounds read low 0.928 | S. cerevisiae deletion strains, locus YLR370C, strain arc18, active compounds read low 0.968 | S. cerevisiae deletion strains, locus YLR371W, strain rom2, active compounds read low 0.977 | S. cerevisiae deletion strains, locus YLR384C, strain iki3, active compounds read low 0.992 | S. cerevisiae deletion strains, locus YLR418C, strain cdc73, active compounds read low 0.989 | S. cerevisiae deletion strains, locus YML016C, strain PPZ1, active compounds read low 0.991 | S. cerevisiae deletion strains, locus YML032C, strain rad52, active compounds read low 0.992 | S. cerevisiae deletion strains, locus YML120C, strain ndi1, active compounds read low 1 | S. cerevisiae deletion strains, locus YML124C, strain tub3, active compounds read low 0.988 | S. cerevisiae deletion strains, locus YMR058W, strain fet3, active compounds read low 0.994 | S. cerevisiae deletion strains, locus YMR078C, strain ctf18, active compounds read low 0.968 | S. cerevisiae deletion strains, locus YMR125W, strain sto1, active compounds read low 0.988 | S. cerevisiae deletion strains, locus YMR129W, active compounds read low 0.987 | S. cerevisiae deletion strains, locus YMR205C, strain PFK2, active compounds read low 1.01 | S. cerevisiae deletion strains, locus YMR223W, strain ubp8, active compounds read low 0.97 | S. cerevisiae deletion strains, locus YMR231W, strain pep5, active compounds read low 0.986 | S. cerevisiae deletion strains, locus YMR263W, strain SAP30, active compounds read low 0.998 | S. cerevisiae deletion strains, locus YMR307W, strain GAS1, active compounds read low 0.956 and 1 | S. cerevisiae deletion strains, locus YNL067W, strain RPL9B, active compounds read low 1.02 | S. cerevisiae deletion strains, locus YNL071W, strain lat1, active compounds read low 0.99 | S. cerevisiae deletion strains, locus YNL128W, strain TEP1, active compounds read low 0.988 | S. cerevisiae deletion strains, locus YNL153C, strain GIM3, active compounds read low 1.05 and 1 | S. cerevisiae deletion strains, locus YNL175C, strain NOP13, active compounds read low 0.991 | S. cerevisiae deletion strains, locus YNL183C, strain NPR1, active compounds read low 0.946 | S. cerevisiae deletion strains, locus YNL197C, strain WHI3, active compounds read low 0.974 | S. cerevisiae deletion strains, locus YNL209W, strain ssb2, active compounds read low 0.968 | S. cerevisiae deletion strains, locus YNL224C, strain SQS1, active compounds read low 1 | S. cerevisiae deletion strains, locus YNL233W, strain BNI4, active compounds read low 1.04 | S. cerevisiae deletion strains, locus YNL248C, strain rpa49, active compounds read low 0.961 | S. cerevisiae deletion strains, locus YNL250W, strain rad50, active compounds read low 0.949 | S. cerevisiae deletion strains, locus YNL271C, strain bni1, active compounds read low 0.983 | S. cerevisiae deletion strains, locus YNL298W, strain CLA4, active compounds read low 0.965 | S. cerevisiae deletion strains, locus YNL307C, strain MCK1, active compounds read low 0.983 | S. cerevisiae deletion strains, locus YNL322C, strain KRE1 (second series), active compounds read low 0.965 | S. cerevisiae deletion strains, locus YNL322C, strain KRE1, active compounds read low 1 | S. cerevisiae deletion strains, locus YNR049C, strain mso1, active compounds read low 0.967 | S. cerevisiae deletion strains, locus YNR052C, strain pop2, active compounds read low 0.974 | S. cerevisiae deletion strains, locus YOL006C, strain TOP1, active compounds read low 1.02 | S. cerevisiae deletion strains, locus YOL012C, strain htz1 1.06 | S. cerevisiae deletion strains, locus YOL147C, strain pex11, active compounds read low 0.975 | S. cerevisiae deletion strains, locus YOR001W, strain rrp6, active compounds read low 1.03 | S. cerevisiae deletion strains, locus YOR061W, strain CKA2, active compounds read low 0.994 | S. cerevisiae deletion strains, locus YOR069W, strain VPS5, active compounds read low 0.994 | S. cerevisiae deletion strains, locus YOR070C, strain gyp1, active compounds read low 0.979 | S. cerevisiae deletion strains, locus YOR080W, strain dia2, active compounds read low 0.979 | S. cerevisiae deletion strains, locus YOR083W, strain WHI5 (second series), active compounds read low 0.971 | S. cerevisiae deletion strains, locus YOR083W, strain WHI5, active compounds read low 0.927 | S. cerevisiae deletion strains, locus YOR106W, strain vam3, active compounds read low 0.984 | S. cerevisiae deletion strains, locus YOR136W, strain idh2, active compounds read low 0.984 | S. cerevisiae deletion strains, locus YOR144C, strain elg1, active compounds read low 0.974 | S. cerevisiae deletion strains, locus YOR184W, strain ser1, active compounds read low 1 | S. cerevisiae deletion strains, locus YOR231W, strain MKK1, active compounds read low 1 | S. cerevisiae deletion strains, locus YOR265W, strain rbl2, active compounds read low 1 | S. cerevisiae deletion strains, locus YOR270C, strain vph1, active compounds read low 1.02 | S. cerevisiae deletion strains, locus YOR290C, strain snf2, active compounds read low 0.957 | S. cerevisiae deletion strains, locus YOR316C, strain cot1, active compounds read low 0.992 | S. cerevisiae deletion strains, locus YPL051W, strain arl3, active compounds read low 0.969 | S. cerevisiae deletion strains, locus YPL078C, strain atp4, active compounds read low 0.98 | S. cerevisiae deletion strains, locus YPL106C, strain sse1, active compounds read low 0.957 | S. cerevisiae deletion strains, locus YPL240C, strain hsp82, active compounds read low 0.988 | S. cerevisiae deletion strains, locus YPL241C, strain CIN2, active compounds read low 0.999 | S. cerevisiae deletion strains, locus YPL256C, strain CLN2, active compounds read low 1.01 | S. cerevisiae deletion strains, locus YPR119W, strain clb2, active compounds read low 0.983 | S. cerevisiae deletion strains, locus YPR141C, strain kar3, active compounds read low 0.976 | S. cerevisiae deletion strains, locus YPR163C, strain tif3, active compounds read low 0.982 | S. cerevisiae deletion strains, locus YPR167C, strain met16, active compounds read low 0.991 | S. cerevisiae deletion strains, strain wtn01, active compounds read low 1.01 | S. cerevisiae strains, strain wild type, active compounds read low 1
